# Test results taken from the supplement of paper PMC9023506.
# How the values were obtained:
# Settings in all cases: 10 µM; exposure time: 3 h pre-incubation + 3 h imaging
# [1] = tested on: Danio rerio larvae (5 dpf); assay: habituation to 1-s acoustic pulses, difference vs DMSO (percentage points (treated minus DMSO)); higher = more of the behaviour than the DMSO vehicle control
# In short: (§1)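 5-dpf wild-type zebrafish larvae in 96-well ProxiPlates were exposed to library drugs at 10 µM (diluted 1000× from DMSO stocks into egg water). There were 48 larvae per drug, exposed 3 h before and 3 h during imaging at 28.5 °C. Images taken every 6 s covered a 3-h program of rest, moving coloured lines and acoustic pulses, and an ImageJ macro scored movement and upper-half location. Each behaviour score is the treated-group mean minus the DMSO vehicle mean, in percentage points.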
# [2] = tested on: Danio rerio larvae (5 dpf); assay: excitability to 1-s acoustic pulses, difference vs DMSO (percentage points (treated minus DMSO)); higher = more of the behaviour than the DMSO vehicle control
# In short: as §1
# [3] = tested on: Danio rerio larvae (5 dpf); assay: optomotor response to fast red moving lines, difference vs DMSO (percentage points (treated minus DMSO)); higher = more of the behaviour than the DMSO vehicle control
# In short: as §1
# [4] = tested on: Danio rerio larvae (5 dpf); assay: activity during period 15 (no stimuli), difference vs DMSO (percentage points (treated minus DMSO)); higher = more of the behaviour than the DMSO vehicle control
# In short: as §1
# [5] = tested on: Danio rerio larvae (5 dpf); assay: startle response to 20-s acoustic pulses, difference vs DMSO (percentage points (treated minus DMSO)); higher = more of the behaviour than the DMSO vehicle control
# In short: as §1
compound,measurement,setting,value
CC(=O)Oc1ccccc1C(=O)O [Aspirin],habituation to 1-s acoustic pulses,[1],-5.13
same,excitability to 1-s acoustic pulses,[2],10.2
same,optomotor response,[3],-7.85
Nc1ncn([C@@H]2O[C@H](CO)[C@@H](O)[C@H]2O)c(=O)n1 [5-Azacytidine],optomotor response,[3],1.5
C#C[C@]1(O)CC[C@H]2[C@@H]3CCC4=CC(=O)CC[C@@H]4[C@H]3CC[C@@]21CC [Levonorgestrel],excitability to 1-s acoustic pulses,[2],1.14
same,activity during period 15,[4],-6.07
NC(=O)c1ncn([C@@H]2O[C@H](CO)[C@@H](O)[C@H]2O)n1 [Ribavirin],excitability to 1-s acoustic pulses,[2],-0.206
same,startle response to 20-s acoustic pulses,[5],1.75
same,optomotor response,[3],0.429
C/C(O)=C(\C#N)C(=O)Nc1ccc(C(F)(F)F)cc1 [Teriflunomide],habituation to 1-s acoustic pulses,[1],-1.26
CCC(=O)O[C@]1(C(=O)SCF)[C@H](C)C[C@H]2[C@@H]3C[C@H](F)C4=CC(=O)C=C[C@]4(C)[C@@]3(F)[C@@H](O)C[C@@]21C [Fluticasone propionate],startle response to 20-s acoustic pulses,[5],-3.1
